# This is one part of a sample in which the strongest signals are shown more often than they occur.
# How the values were obtained:
# Experiment in all cases: glycan array binding signal (z-score within array); higher = stronger binding
# Conditions in all cases: glycan notation: IUPAC condensed, linker removed
# [1] = target: Fuc(a1-2)Gal(b1-3)GalNAc(a1-3)[Fuc(a1-2)]Gal(b1-4)Glc
# Procedure, shortened: (§1)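 Glycan array data were curated from 3228 arrays in the Consortium for Functional Glycomics database and kept only where the protein sequence was available. Glycan names were converted to IUPAC-condensed notation, and columns mapping to the same glycan were averaged. The binding signal is a within-array Z-score, averaged across arrays of the same protein sequence at different concentrations or buffers and across linkers. Negative Z-scores can be read as non-binding.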
# [2] = target: Fuc(a1-2)Gal(b1-3)[Fuc(a1-4)]GlcNAc(b1-2)Man(a1-3)[Fuc(a1-2)Gal(b1-3)[Fuc(a1-4)]GlcNAc(b1-2)Man(a1-3)]Man(b1-4)GlcNAc(b1-4)GlcNAc
# Procedure, shortened: as §1
# [3] = target: Fuc(a1-2)Gal(b1-4)GlcNAc(b1-3)Gal(b1-4)GlcNAc(b1-2)Man(a1-3)[Fuc(a1-2)Gal(b1-4)GlcNAc(b1-3)Gal(b1-4)GlcNAc(b1-2)Man(a1-6)]Man(b1-4)GlcNAc(b1-4)GlcNAc
# Procedure, shortened: as §1
# [4] = target: Fuc(a1-2)Gal(b1-4)[Fuc(a1-3)]GlcNAc(b1-2)[Fuc(a1-2)Gal(b1-4)[Fuc(a1-3)]GlcNAc(b1-4)]Man(a1-3)[Fuc(a1-2)Gal(b1-4)[Fuc(a1-3)]GlcNAc(b1-2)Man(a1-6)]Man(b1-4)GlcNAc(b1-4)GlcNAc
# Procedure, shortened: as §1
# [5] = target: Fuc(a1-2)Gal6S(b1-3)GlcNAc6S
# Procedure, shortened: as §1
# [6] = target: Fuc(a1-2)[Gal(a1-3)]Gal
# Procedure, shortened: as §1
# [7] = target: Fuc(a1-2)[Gal(a1-3)]Gal(b1-3)GlcNAc(b1-3)GalNAc
# Procedure, shortened: as §1
# [8] = target: Fuc(a1-2)[GalNAc(a1-3)]Gal(b1-3)GlcNAc(b1-2)Man(a1-3)[Fuc(a1-2)[GalNAc(a1-3)]Gal(b1-3)GlcNAc(b1-2)Man(a1-6)]Man(b1-4)GlcNAc(b1-4)[Fuc(a1-6)]GlcNAc
# Procedure, shortened: as §1
# [9] = target: Fuc(a1-2)[GalNAc(a1-3)]Gal(b1-3)GlcNAc(b1-6)GalNAc
# Procedure, shortened: as §1
# [10] = target: Fuc(a1-2)[GalNAc(a1-4)]Gal(b1-4)GlcNAc
# Procedure, shortened: as §1
# [11] = target: Fuc(a1-3)[Gal(b1-4)]GlcNAc(b1-3)Gal(b1-4)[Fuc(a1-3)]GlcNAc(b1-3)Gal(b1-4)[Fuc(a1-3)]GlcNAc
# Procedure, shortened: as §1
# [12] = target: Gal(a1-3)Fuc(a1-2)Gal(b1-4)GlcNAc(b1-3)[Gal(a1-3)Fuc(a1-2)Gal(b1-4)GlcNAc(b1-6)]GalNAc
# Procedure, shortened: as §1
# [13] = target: Gal(a1-3)Gal(b1-3)GlcNAc
# Procedure, shortened: as §1
# [14] = target: Gal(a1-3)Gal(b1-4)GlcNAc(b1-2)Man(a1-3)[Gal(a1-3)Gal(b1-4)GlcNAc(b1-2)Man(a1-6)]Man(b1-4)GlcNAc(b1-4)GlcNAc
# Procedure, shortened: as §1
# [15] = target: Gal(a1-4)Gal(b1-3)GlcNAc(b1-2)Man(a1-3)[Gal(a1-4)Gal(b1-3)GlcNAc(b1-2)Man(a1-6)]Man(b1-4)GlcNAc(b1-4)GlcNAc
# Procedure, shortened: as §1
# [16] = target: Gal(a1-4)Gal(b1-4)GlcNAc(b1-3)Gal(b1-4)Glc
# Procedure, shortened: as §1
# [17] = target: Gal(b1-3)GlcNAc(a1-6)Gal(b1-4)GlcNAc
# Procedure, shortened: as §1
# [18] = target: Gal(b1-3)GlcNAc6S
# Procedure, shortened: as §1
# [19] = target: Gal(b1-3)[Neu5Ac(a2-6)]GlcNAc(b1-4)Gal(b1-4)Glc
# Procedure, shortened: as §1
# [20] = target: Gal(b1-4)GlcNAc(b1-2)Man(a1-3)Man(b1-4)GlcNAc(b1-4)GlcNAc
# Procedure, shortened: as §1
# [21] = target: Gal(b1-4)GlcNAc(b1-2)Man(a1-3)[Gal(b1-4)GlcNAc(b1-2)Man(a1-6)]Man(b1-4)GlcNAc(b1-4)GlcNAc
# Procedure, shortened: as §1
# [22] = target: Gal(b1-4)GlcNAc(b1-2)[Gal(b1-4)GlcNAc(b1-4)]Man(a1-3)[GlcNAc(b1-4)][Gal(b1-4)GlcNAc(b1-2)Man(a1-6)]Man(b1-4)GlcNAc(b1-4)GlcNAc
# Procedure, shortened: as §1
# [23] = target: Gal(b1-4)GlcNAc(b1-2)[Gal(b1-4)GlcNAc(b1-6)]Man(a1-6)[Gal(b1-4)GlcNAc(b1-2)Man(a1-3)]Man(b1-4)GlcNAc(b1-4)[Fuc(a1-6)]GlcNAc
# Procedure, shortened: as §1
# [24] = target: Gal(b1-4)GlcNAc(b1-3)Gal(b1-4)GlcNAc(b1-2)Man(a1-3)[Gal(b1-4)GlcNAc(b1-3)Gal(b1-4)GlcNAc(b1-2)Man(a1-6)]Man(b1-4)GlcNAc(b1-4)[Fuc(a1-6)]GlcNAc
# Procedure, shortened: as §1
# [25] = target: Gal(b1-4)GlcNAc(b1-3)Gal(b1-4)GlcNAc(b1-3)Gal(b1-4)GlcNAc(b1-2)Man(a1-3)[Gal(b1-4)GlcNAc(b1-3)Gal(b1-4)GlcNAc(b1-3)Gal(b1-4)GlcNAc(b1-2)Man(a1-6)]Man(b1-4)GlcNAc(b1-4)GlcNAc
# Procedure, shortened: as §1
# [26] = target: Gal(b1-4)GlcNAc(b1-3)Gal(b1-4)GlcNAc(b1-3)[Gal(b1-4)GlcNAc(b1-3)Gal(b1-4)GlcNAc(b1-6)]GalNAc
# Procedure, shortened: as §1
# [27] = target: Gal(b1-6)Gal
# Procedure, shortened: as §1
# [28] = target: Gal3S(b1-4)Glc
# Procedure, shortened: as §1
# [29] = target: Gal4S6S(b1-4)GlcNAc
# Procedure, shortened: as §1
binder,measurement,setting,value
FliC (Clostridium difficile) (protein) MRVNTNVSALIANNQMGRNVNGQSKSMEKLSSGVRIKRAADDAAGLAISEKMRAQIKGLDQAGRNVQDGISVVQTAEGSLEETGNILQRMRTLSLQSANEINNTEEREKIADELTQLKDEIERISSSTEFNGKKLLDGTSSTIRLQVGASYGTNVSGTSNNNNEIKIQLVNTASIMASAGITTASIGSMKAGGTTGTDAAKTMVSSLDAALKSLNSSRAKLGAQQNRLESTQNNLNNTLENVTAAESRIRDTDVASEMVNLSKMNILVQASQSMLAQANQQPQGVLQLLG,glycan array binding signal (z-score),[1],0.883
same,glycan array binding signal (z-score),[2],0.721
same,glycan array binding signal (z-score),[3],0.257
same,glycan array binding signal (z-score),[4],0.298
same,glycan array binding signal (z-score),[5],0.013
same,glycan array binding signal (z-score),[6],0.187
same,glycan array binding signal (z-score),[7],0.173
same,glycan array binding signal (z-score),[8],1.26
same,glycan array binding signal (z-score),[9],-0.176
same,glycan array binding signal (z-score),[10],-0.165
same,glycan array binding signal (z-score),[11],-0.069
same,glycan array binding signal (z-score),[12],-0.356
same,glycan array binding signal (z-score),[13],4.21
same,glycan array binding signal (z-score),[14],8.29
same,glycan array binding signal (z-score),[15],4.1
same,glycan array binding signal (z-score),[16],0.243
same,glycan array binding signal (z-score),[17],-0.584
same,glycan array binding signal (z-score),[18],-0.373
same,glycan array binding signal (z-score),[19],-0.467
same,glycan array binding signal (z-score),[20],-0.407
same,glycan array binding signal (z-score),[21],0.049
same,glycan array binding signal (z-score),[22],-0.113
same,glycan array binding signal (z-score),[23],0.28
same,glycan array binding signal (z-score),[24],2.39
same,glycan array binding signal (z-score),[25],2.15
same,glycan array binding signal (z-score),[26],2.33
same,glycan array binding signal (z-score),[27],0.447
same,glycan array binding signal (z-score),[28],-0.03
same,glycan array binding signal (z-score),[29],-0.316

# From the supplement of paper PMC8728848
